Data reported in ChEMBL document CHEMBL4513156, “CO-ADD screening of NCPRI (Romania) compounds”.
Results with a measured potency or affinity are listed apart.

Columns and labels:
Klebsiella pneumoniae = settings: Concentration 32 ug.mL-1; ASSAY_TEST Inhibition of Bacterial Growth; detection method Absorption (OD600); MEDIA CAMHB; plate type 384well; NBS; CORNING #3640; time 18 hr
Candida albicans = settings: 32 ug/mL
Cryptococcus neoformans = settings: Concentration 32 ug.mL-1; ASSAY_TEST Inhibition of Fungal Growth; detection method Resazurin; Absorption (OD600-OD570); plate type 384well; NBS; CORNING #3640

| Compound | Inhibition (Klebsiella pneumoniae) [%] | Inhibition (Candida albicans) [%] | Inhibition (Cryptococcus neoformans) [%] |
| --- | --- | --- | --- |
| O=C(N/N=C1/C[C@H]2[C@H](CO)[C@@H]1C[C@@H]2Cl)c1ccncc1 | 18.7 | 2.15 | -80.47 |
| O=C(N/N=C1\C[C@@H]2[C@@H](CO)[C@H]1C[C@H]2Cl)c1ccncc1 | 21.63 | -0.38 | -60.68 |
| O=C(N/N=C/C[C@@H]1[C@@H](/C=C/[C@@H](O)COc2cccc(Cl)c2)[C@H](O)C[C@@H]1O)c1ccncc1 | 18.63 | 0.21 | -81.79 |
| COC(=O)C[C@H]1[C@H](/C=N\NC(=O)c2ccncc2)[C@@H](O[Si](C)(C)C(C)(C)C)C[C@@H]1Cl | 21.45 | 1.67 | -101.31 |
| O=C(N/N=C/CCCO)c1ccncc1 | 3.72 | 0.75 | -50.92 |
| O=C1C[C@H]2[C@H](/C=N/NC(=O)c3ccncc3)[C@H](C[C@@H]2Cl)O1 | 20.57 | 3.46 | -80.73 |
| O=C(N/N=C/COc1cccc(Cl)c1)c1ccncc1 | 5.99 | 1.44 | -88.39 |
| O=C(NN=C[C@H]1[C@H]2CC(O)OC[C@H]2C[C@H]1O)c1ccncc1 (stereo not given in full) | 2.56 | 3.89 | -80.47 |
| O=C(NNC(=O)[C@@H]1C[C@H](C(=O)O)[C@@H]2CC=C[C@@H]21)c1ccncc1 | 15.82 | 1.29 | -37.2 |
| CC(C)(C)[Si](C)(C)OC[C@H]1[C@H](CC=NNC(=O)c2ccncc2)[C@H](O)C[C@@H]1O[Si](C)(C)C(C)(C)C | 19.31 | 3.64 | -64.37 |
